According to PubChem BioAssay AID1511 (Johns Hopkins Ion Channel Center, 2009):
The campaign covered roughly 310,000 compounds. About 1,600 (0.52%) were called active.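 Rule for the calls: active = activation above the mean of controls blocked by dofetilide plus 5 SD; inactive = the rest.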 What follows is part of a selection rich in actives, with near analogues and random picks from the rest.

Each molecule was assayed against Voltage-gated inwardly rectifying potassium channel KCNH2 (Homo sapiens) (UniProt Q12809) (assay: compounds relieving dofetilide block of hERG – cell-based, CHO-hERG, FluxOR thallium flux, dofetilide IC70, primary screen (AID 1511;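 note: thallium influx through hERG after potassium depolarization seen as dye fluorescence rise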)). Conditions: dofetilide IC70 present, at 10 µM, hits give high values.
Sequence of Voltage-gated inwardly rectifying potassium channel KCNH2 (Homo sapiens) (Q12809 whole entry, looked up): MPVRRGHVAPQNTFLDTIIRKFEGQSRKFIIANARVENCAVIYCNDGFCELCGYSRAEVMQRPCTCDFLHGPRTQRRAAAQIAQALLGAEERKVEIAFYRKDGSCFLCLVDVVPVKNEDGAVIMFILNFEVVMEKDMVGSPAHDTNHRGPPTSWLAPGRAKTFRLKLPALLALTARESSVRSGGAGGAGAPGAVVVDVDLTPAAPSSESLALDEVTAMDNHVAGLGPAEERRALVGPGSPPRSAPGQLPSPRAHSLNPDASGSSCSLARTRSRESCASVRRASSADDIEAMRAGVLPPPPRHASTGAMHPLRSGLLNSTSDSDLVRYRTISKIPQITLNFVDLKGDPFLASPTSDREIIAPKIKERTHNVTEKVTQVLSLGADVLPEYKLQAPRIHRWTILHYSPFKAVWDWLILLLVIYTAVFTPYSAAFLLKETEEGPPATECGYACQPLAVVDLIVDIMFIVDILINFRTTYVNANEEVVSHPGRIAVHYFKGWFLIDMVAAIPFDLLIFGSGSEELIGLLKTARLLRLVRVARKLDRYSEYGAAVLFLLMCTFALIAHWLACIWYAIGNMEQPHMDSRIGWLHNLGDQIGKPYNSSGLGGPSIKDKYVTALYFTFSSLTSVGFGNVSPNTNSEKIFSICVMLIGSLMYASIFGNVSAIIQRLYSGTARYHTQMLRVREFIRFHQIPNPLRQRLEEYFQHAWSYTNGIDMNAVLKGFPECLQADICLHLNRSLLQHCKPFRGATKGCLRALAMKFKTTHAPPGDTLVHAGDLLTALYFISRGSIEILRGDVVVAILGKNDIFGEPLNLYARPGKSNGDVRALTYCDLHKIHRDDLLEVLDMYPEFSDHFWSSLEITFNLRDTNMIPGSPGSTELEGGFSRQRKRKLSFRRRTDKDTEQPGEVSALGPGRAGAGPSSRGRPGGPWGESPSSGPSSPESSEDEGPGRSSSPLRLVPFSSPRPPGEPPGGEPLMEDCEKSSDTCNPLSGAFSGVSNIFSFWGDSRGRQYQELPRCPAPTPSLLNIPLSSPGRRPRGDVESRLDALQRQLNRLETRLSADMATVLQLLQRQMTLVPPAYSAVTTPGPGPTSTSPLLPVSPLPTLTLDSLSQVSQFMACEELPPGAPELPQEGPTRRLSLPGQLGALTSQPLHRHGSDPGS

| Structure (SMILES) | activation (rescue from dofetilide block), less the hit threshold |
| --- | --- |
| Cc1ccc(N(CC(=O)Nc2cc(C)cc(C)c2)S(=O)(=O)c2cccc3nonc23)cc1 | 4.86% (active) |
| Cc1cc(O)c(C(=O)/C=C/c2c(F)c(F)c(F)c(F)c2F)c(=O)o1 | -23.3% (inactive) |
| Cc1nc2ccc(C(=O)O)cc2[nH]1 | 6.97% (active) |
| Cc1ccc(NC(=O)CSc2nnc(CNC(=O)c3ccccc3F)o2)cc1Cl | -8.43% (inactive) |
| Cc1cc(C)c(NC(=O)CSc2nc3ccncc3[nH]2)c(C)c1 | -2.72% (inactive) |
| CCc1nnc(NC(=O)c2c(O)c3c([nH]c2=O)CCCC3)s1 | -12.7% (inactive) |
| Cc1ccc(S(=O)(=O)N(CC(=O)NCc2ccco2)c2ccccc2C)cc1 | -7.72% (inactive) |
| Cc1ccc(NC(=O)Nc2cccnc2)cc1 | -1.84% (inactive) |
| C=CCc1cc(S(=O)(=O)c2ccc(O)c(CC=C)c2)ccc1O | -8.79% (inactive) |
| CSc1cccc(NC(=O)CN2C(=O)COc3ccc(S(=O)(=O)N4CCOCC4)cc32)c1 | -8.66% (inactive) |
| O=C(C1CCCN1S(=O)(=O)c1ccc(Br)cc1)N1CCOCC1 (centres undefined) | -0.78% (inactive) |
| CC(C)CNC(=S)NC(=O)c1ccc(Cl)cc1 | 7.52% (active) |
| OC1CN=C2Sc3ccccc3N2C1 (centres undefined) | 4.61% (active) |
| CSc1ncccc1C(=O)Nc1nc2ccc(F)cc2s1 | -5.7% (inactive) |
| C=CCN1C(=O)C(Cc2cccc(Cl)c2)S/C1=N/N=C/c1ccco1 (centres undefined) | -5.7% (inactive) |
| C[N+](C)(C)CCNC(=O)c1c(O)c2c([nH]c1=O)CCCC2 | 4.89% (active) |
| Cc1cc(=O)oc2c1c(C)nn2-c1ccc(Cl)cc1 | -1.68% (inactive) |
| CCCCn1c(=S)[nH]c2ncccc2c1=O | -2.34% (inactive) |
| COc1cc(OC)c(NC(=O)C2CCCN2C(=O)OCc2ccccc2)cc1Cl (centres undefined) | -14.7% (inactive) |
| CCCCNC(=O)c1ccc(-n2c(=S)[nH]c3ccccc3c2=O)cc1 | -10.5% (inactive) |
| CCOC(=O)N1CCN(C(=O)CN(c2ccc(C)c(C)c2)S(=O)(=O)c2ccccc2)CC1 | -9.17% (inactive) |
| O=C1CC(c2cccc(F)c2)C2=C(CCCC2=O)N1 (centres undefined) | -5.36% (inactive) |
| CCCC(C(=O)N1CCOCC1)N1C(=O)C2C3C=CC(C3)C2C1=O (centres undefined) | 4.64% (active) |
| Cc1cc(Cl)ccc1NNC(=O)c1snnc1C | -9.34% (inactive) |
| O=S(=O)(Nc1ccc2nc(-c3ccco3)[nH]c2c1)c1ccccc1 | -13.3% (inactive) |

| Structure (SMILES) | activation (rescue from dofetilide block), less the hit threshold |
| --- | --- |
| CC1(OC(=O)C2CCCC2)C(=O)C=C2C=C(c3ccc(C#N)cc3)OC=C2C1=O (centres undefined) | 7.34% (active) |
| CCOc1ccc(C(C)=O)cc1COC(=O)CNC(=O)c1cccs1 | -15.3% (inactive) |
| C=CCN1C(=O)C(Cc2ccc(OCC)cc2)SC1=Nc1ccc(C(=O)O)cc1 (centres undefined) | 5.1% (active) |
| Cc1ccc(NC(=O)CSCC(=O)NC2CCCCC2)cc1 | -3.26% (inactive) |
| Cc1ccc2nc(-c3ccncc3)cc(C(=O)Nc3ccncc3)c2c1 | -6.13% (inactive) |
| COCCCNC(=O)/C(C#N)=C/c1c(N2CCCCCC2)nc2ccccn2c1=O | -4.19% (inactive) |
| Cc1nn(-c2cc(Cl)ccc2N)c(=O)c2ccccc12 | 7.47% (active) |
| COCCCn1c(Cc2csc(Nc3cccc(Cl)c3)n2)nnc1SCC(=O)OC1CCCCC1 | -9.88% (inactive) |
| O=C(COC(=O)c1cc(S(=O)(=O)N2CCCCC2)ccc1Cl)NCc1ccco1 | -13.9% (inactive) |
| CC1CCN(S(=O)(=O)c2ccc3ncn(CC(=O)N(C)C4CCCCC4)c(=O)c3c2)CC1 | -5.76% (inactive) |
| COc1cc(Br)cc(/C=N/c2ncn[nH]2)c1O | -7.59% (inactive) |
| c1ccc(NCc2cccc3ccccc23)nc1 | -3.89% (inactive) |
| O=C(O)c1ccc(Cn2c(=S)[nH]c3cc(Cl)ccc3c2=O)cc1 | -3.87% (inactive) |
| COC(=O)[C@H](CC(C)C)NC(=O)N1CCCCC1C (some centres undefined) | -7.74% (inactive) |
| CC1CC(C)CN(C(=O)CSc2ccsc2[N+](=O)[O-])C1 (centres undefined) | -2.19% (inactive) |
| S=c1[nH]c(-c2cccs2)cn1-c1ccccc1 | 8.23% (active) |
| CCOC(=O)C1CCN(C(=O)COc2cccc3ccccc23)CC1 | -10.3% (inactive) |
| Cc1cc(NC(=O)CSc2nc3cc(Cl)ccc3c(=O)n2Cc2ccco2)no1 | 6.67% (active) |
| CCOC(=O)c1cccc(NC(=O)CN(c2ccc(C)cc2)S(=O)(=O)c2c(C)noc2C)c1 | -0.14% (inactive) |
| O=C(O)CN(Cc1ccco1)S(=O)(=O)c1ccc(F)cc1 | -6.3% (inactive) |
| O=C(Cn1c(=O)sc2ccccc21)Nc1nc2c(s1)CCCC2 | -3.68% (inactive) |
| CC(C)(C)c1cc(P(=O)(c2ccccc2)c2ccccc2)ccc1O | -11.2% (inactive) |
| Cc1cc(OC(=O)c2c(Cl)cccc2Cl)nc(C)n1 | -14.7% (inactive) |
| O=C(Nc1ccc(-c2cscn2)cc1)C1CCCN(Cc2ccc(CO)o2)C1 (centres undefined) | -2.17% (inactive) |
